High-throughput results as filed in PubChem.
Sampled rows, rich in hits. Any-hit rate of the full collection: about 2.4%.
D2 ag-1 = agonists of human D2 dopamine receptor | activation, % at 2 µM | 0.53% of 340,000 active | AID 485358 | HEK293 T-REx D2 cells, calcium flux agonist mode;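 active = activation over 3 SD above normal in the single-dose calcium agonist read, cut at about 30% in these data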; note: 0% is about no effect
Target sequence (P14416 whole entry, looked up): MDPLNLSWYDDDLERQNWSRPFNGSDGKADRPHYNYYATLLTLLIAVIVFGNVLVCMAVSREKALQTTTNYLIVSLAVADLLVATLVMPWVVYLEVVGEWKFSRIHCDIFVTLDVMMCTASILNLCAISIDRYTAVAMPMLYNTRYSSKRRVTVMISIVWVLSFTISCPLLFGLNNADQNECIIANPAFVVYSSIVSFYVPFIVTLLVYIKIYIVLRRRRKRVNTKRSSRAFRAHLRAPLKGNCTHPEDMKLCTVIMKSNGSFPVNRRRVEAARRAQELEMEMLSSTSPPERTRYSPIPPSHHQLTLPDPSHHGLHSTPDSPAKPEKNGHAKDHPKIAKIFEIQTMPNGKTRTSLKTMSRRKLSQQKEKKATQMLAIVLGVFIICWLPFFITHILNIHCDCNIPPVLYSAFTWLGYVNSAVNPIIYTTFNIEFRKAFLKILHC
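Agonism scored from kinetic calcium signal (1 read/sec, 180 s) following compound pin transfer, after a 10 s baseline. Cells: HEK293 Trex line expressing inducible D2 receptor coupled to calcium, dye-loaded after overnight culture at 30 C.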
D2 ag-2 = human D2 receptor agonism in beta-arrestin assay | P14416 | DiscoveRx PathHunter D2 beta-arrestin, luminescence, 90 min; 100% = 57 uM dopamine signal | activation, % (concentration not given with the values) | 0.084% of 360,000 active | AID 624465; in the data active = activation above about 40%
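DiscoveRx PathHunter D2 beta-arrestin cells (2,100/well) attached overnight, then compound-stimulated 90 min at 37 C in HBSS/10 mM HEPES/0.1% Tween-20 buffer; beta-galactosidase complementation read by luminescence after 1 h at ambient temperature. Dopamine 57 uM final (EC100) as control.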
D2 antagonist = antagonists of human D2 dopamine receptor | inhibition, % at 10 µM | HEK293 TREx D2 cells, calcium flux, dopamine EC80 | 2% of 340,000 active | AID 485344 | P14416; in the data active = inhibition above about 30%; inactive = below that, where a call was filed; note: 0% is about no effect
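Compounds are added to dye-loaded, induced HEK293 T-REx cells coupled to calcium release via D2; after a 3 min kinetic read an EC80 dopamine stimulus is given and fluorescence is recorded for 3 more min.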
D2 PAM-1 = positively modulates the human D2 dopamine receptor allosterically | P14416 | HEK293 T-REx D2, calcium flux, EC20 dopamine potentiation | potentiation, % at 10 µM | 0.34% of 340,000 active | AID 485347;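 active = potentiation over 3 SD above the plate norm, cut at about 30% in these data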; note: 0% is about no effect
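Calcium flux readout, no-wash dye, 1 read/s. Inducible HEK293 Trex D2 line, overnight 30 C. Compound alone 180 s (agonist flags), then EC20 dopamine, another 180 s to score potentiation.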
D2 PAM-2 = positive allosteric modulators of human D2 dopamine receptor; AID 624464; 0.23% of 360,000 active; potentiation, % (concentration not given with the values); P14416; DiscoveRx D2 beta-arrestin cells, luminescence, 90 min; 100% = 57 uM dopamine signal; in the data active = potentiation above about 50%
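D2 cells co-treated with compound plus 50 nM dopamine (EC20) for 90 min at 37 deg C to detect potentiation. Beta-arrestin recruitment was read as enzyme-fragment luminescence after 1 h at ambient temperature. Full response was set by 57 uM dopamine.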
Starred values were filed as active, the others as inactive; ! = not confirmed by another sample.

What do the screens show for `CCN(CC)CCCCN1c2ccccc2Sc2ccccc21`?
D2 ag-1: 0; D2 ag-2: -5; D2 antagonist: 47*; D2 PAM-1: -20; D2 PAM-2: -20

Results for CCOC(=O)c1ccc(-c2c(-c3cc(OC)c(OC)c(OC)c3)noc2C)cc1F ?
D2 ag-1: 0; D2 ag-2: 1; D2 antagonist: 16; D2 PAM-1: 3; D2 PAM-2: -14

How did O=C1CCCN1CCCN=c1c([N+](=O)[O-])nn(-c2ccc(Cl)cc2)n1O do in these assays?
D2 ag-2: 9; D2 PAM-1: 6; D2 PAM-2: 52*

Results for COc1ccc(NC(=O)CSc2nc(-c3ccc(OC)cc3)[nH]c2-c2ccc(OC)cc2)cc1 ?
D2 ag-1: -1; D2 PAM-1: -7

What do the screens show for `CC(NC(=O)c1nn(C)c2c1CSc1ccccc1-2)c1ccccc1` (stereo unspecified)?
D2 ag-1: 1; D2 PAM-1: 5

How did Cn1c(=O)c2[nH]c(N3CCCCC3)nc2n(C)c1=O do in these assays?
D2 ag-1: 0; D2 ag-2: -1; D2 antagonist: -7; D2 PAM-1: 4; D2 PAM-2: 7

What do the screens show for `O=C(Nc1ccc2c(c1)OCCO2)c1cccc2nc3ccccc3nc12`?
D2 ag-1: 0; D2 ag-2: -3; D2 antagonist: -28; D2 PAM-1: 34*; D2 PAM-2: -2

What do the screens show for `CCOc1ccc2ncc3c(-c4ccccc4)nn(CC(=O)Nc4cccc(F)c4)c3c2c1`?
D2 ag-1: 0; D2 PAM-1: 8

What do the screens show for `CCN1CCC(N2CCN(c3ccc(F)cc3)CC2)CC1`?
D2 ag-1: 1; D2 ag-2: 0; D2 antagonist: -8; D2 PAM-1: -3; D2 PAM-2: -4

How did COc1ccc(NC(=O)c2cc3c(=O)n4ccccc4nc3n2C)cc1OC do in these assays?
D2 ag-1: 0; D2 ag-2: 4; D2 antagonist: -8; D2 PAM-1: 35*; D2 PAM-2: 2

How did COc1ccccc1CNC(=O)CSc1nc(=O)[nH]c2c1CCC2 do in these assays?
D2 ag-1: 1; D2 PAM-1: 8

Results for CCOC(=O)C1CCCN(C(=O)CNC(=O)c2nn(-c3ccc(OC)c(Cl)c3)c(=O)c3ccccc23)C1 (stereo unspecified) ?
D2 ag-1: 0; D2 ag-2: -1; D2 antagonist: -15; D2 PAM-1: 3; D2 PAM-2: 11

Results for COc1ccc(-c2cn3nc(N4CCCC(C(=O)Nc5ccccc5OC)C4)sc3n2)cc1 (stereo unspecified) ?
D2 ag-1: 4; D2 PAM-1: 2

What do the screens show for `CCn1cc(-c2nnnn2-c2ccc(Cl)cc2)c(=O)c2ccccc21`?
D2 ag-1: 0; D2 ag-2: 1; D2 antagonist: -13; D2 PAM-1: 38*; D2 PAM-2: 5

What do the screens show for `OCc1ccccc1OCCCN1CCC(Cc2ccccc2)CC1`?
D2 ag-1: 2; D2 ag-2: -2; D2 antagonist: 41*; D2 PAM-1: -22; D2 PAM-2: -15

What do the screens show for `Cc1csc(NS(=O)(=O)c2cccc([N+](=O)[O-])c2)n1`?
D2 ag-1: 1; D2 ag-2: 2; D2 antagonist: 34*; D2 PAM-1: -22; D2 PAM-2: -9

Results for CC(C)N1CCc2c(sc(NC(=O)Cc3ccccc3)c2C(N)=O)C1 ?
D2 ag-1: 0; D2 ag-2: -1; D2 antagonist: 40*; D2 PAM-1: -20; D2 PAM-2: -14

What do the screens show for `Cc1ccccc1-c1nc2c3c(-c4ccccc4)c(-c4ccccc4)oc3ncn2n1`?
D2 ag-1: 0; D2 PAM-1: -2

What do the screens show for `OCC(CO)(CO)N=Cc1c(O)ccc2ccccc12`?
D2 ag-1: 0; D2 ag-2: 8; D2 antagonist: -10; D2 PAM-1: -7; D2 PAM-2: 50*

Results for CC(C)CCNC(=O)Cc1ccccc1[N+](=O)[O-] ?
D2 ag-1: 0; D2 ag-2: -2; D2 antagonist: -1; D2 PAM-1: 33*; D2 PAM-2: -10

Results for O=C(NCc1ccc(F)cc1)c1cc2ccccc2o1 ?
D2 ag-1: -2; D2 ag-2: 1; D2 antagonist: -9; D2 PAM-1: 52*; D2 PAM-2: -1

How did CCc1ccc(NC(=O)NNC(=O)CCc2ccccc2)cc1 do in these assays?
D2 ag-1: 0; D2 ag-2: -2; D2 antagonist: -5; D2 PAM-1: 6; D2 PAM-2: 5

What do the screens show for `CCN(CC)CCNC(=O)c1ccc(N2CCCCC2)c(NS(=O)(=O)c2ccc(C)cc2)c1`?
D2 ag-1: 1; D2 ag-2: -5; D2 antagonist: 56*; D2 PAM-1: -17; D2 PAM-2: -26

Results for c1cc2c(cc1C1=Nn3c(nnc3C3CCCCC3)SC1)OCO2 ?
D2 ag-1: -2; D2 ag-2: 1; D2 antagonist: 33*; D2 PAM-1: 13; D2 PAM-2: -14

How did CC1=C(C(=O)OCc2ccc3c(c2)OCO3)C(c2ccccc2)NC(=O)N1 (stereo unspecified) do in these assays?
D2 ag-1: 1; D2 ag-2: inconclusive; D2 antagonist: 45*; D2 PAM-1: 6; D2 PAM-2: 53*

How did O=C(NC1CCCCC1)c1ccc(Cn2c(SCc3cccc(F)c3)nc3cccnc32)cc1 do in these assays?
D2 ag-1: -1; D2 PAM-1: -15

Results for O=C(O)c1csc(-n2nc(-c3ccccc3)cc2C(F)(F)F)n1 ?
D2 ag-1: 0; D2 ag-2: 4; D2 antagonist: 48*; D2 PAM-1: 15; D2 PAM-2: -10

How did CCOc1ccc(NC(=O)CCN2C(=O)CSc3ccccc32)cc1 do in these assays?
D2 ag-1: 1; D2 ag-2: 3; D2 antagonist: -9; D2 PAM-1: -11; D2 PAM-2: -5

Results for CC12C(=O)N(c3cccc4cccnc34)C(=O)C1C1C=CC2C1 (stereo unspecified) ?
D2 ag-1: -1; D2 ag-2: 0; D2 antagonist: -5; D2 PAM-1: -2; D2 PAM-2: -3

Results for COc1ccc(Cn2c(=O)c3cccnc3n(CC(=O)Nc3c(C)cc(C)cc3C)c2=O)cc1 ?
D2 ag-1: 0; D2 PAM-1: -6

How did CC(=O)c1cccc(S(=O)(=O)N2CCC(C(=O)OC3CCOC3=O)CC2)c1 (stereo unspecified) do in these assays?
D2 ag-1: 1; D2 ag-2: 3; D2 antagonist: 43*; D2 PAM-1: 11; D2 PAM-2: 0
